From PubChem BioAssay (Tox21)
Records with an inconclusive call do not appear. Activity calls are given as the source filed them. Unless noted, calls come from the whole dose curve; as a rule, active = well fitted curve in the direction sought with a large enough effect in the repeat runs; inconclusive = weak or mixed curves; inactive = no such curve, though single readings can be large; an effect the other way counts as inactive or inconclusive.

Tests used:
[1] = qHTS assay to identify small molecule antagonists of the estrogen related receptor signaling pathway with the pleiotropic PPARgamma coactivator (PGC) from Tox21 10K library - cell viability counter screen (AID 1224840; active = well fitted cell-killing curve with a large enough effect in the repeat runs, not every such curve was filed as active; note: nearly all actives have a fitted effect of over 40% in size)
Method in brief: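 PGC/ERR cells were seeded at 2,000 cells/well and left 6 hours at 37 C/5% CO2 before pin-tool addition of compounds in DMSO. After 17.5 hours at 37 C, CellTiter-Fluor was added and fluorescence read 30 minutes later.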

[2] = molecular target: Thyrotropin receptor (Homo sapiens) (UniProt P16473); experiment: qHTS assay to identify small molecule agonists of the thyroid stimulating hormone receptor (TSHR) signaling pathway (AID 1224843; calls by dose curve; note: nearly all actives have a fitted effect of over 45% in size)
Method in brief: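 Steps: seed 800 TSHR-HEK293 cells per well; add test compound and hold 30 min at ambient temperature; dispense cAMP-d2 then anti-cAMP cryptate; incubate 1 h at ambient; measure fluorescence intensity.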

[3] = qHTS assay to identify small molecule agonists of the hypoxia (HIF-1) signaling pathway - cell viability counter screen (AID 1224844; calls by dose curve; note: nearly all actives have a fitted effect of over 50% in size)
Method in brief: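 HRE-bla ME-180 cells in medium with 0.5% dialyzed FBS were preincubated 5 hrs at 37C, exposed to compounds for 17 hrs, then viability was read as CellTiter-Glo luminescence after 30 min at room temperature, in the reporter wells.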

[4] = qHTS assay to identify small molecule agonists of H2AX (AID 1224845; active = well fitted activation curve with a large enough effect in the signal ratio in the repeat runs, not every such curve was filed as active; the % refers to the signal ratio)
Method in brief: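 Wild-type CHO-K1 cells, plated overnight, exposed 3hr at 37C to 15 concentrations (0.76% DMSO final). Lysed, then HTRF anti-pH2AX (S139) cryptate and anti-H2AX-d2 antibodies, 24 hr room temperature; 665/620 nm emission read.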

[5] = qHTS assay to identify small molecule agonists of the hypoxia (HIF-1) signaling pathway (AID 1224846; active = well fitted activation curve with a large enough effect in the signal ratio in the repeat runs, not every such curve was filed as active; the % refers to the signal ratio)
Method in brief: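 HRE-bla ME-180 cells (beta-lactamase reporter under hypoxia response element) were plated at 2,000 cells/well in medium with 0.5% dialyzed FBS, rested 5 hrs, then given compounds in DMSO for 17 hrs at 37C, 5% CO2. Reporter induction was read with CCF4-AM FRET substrate.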

[6] = qHTS assay to identify small molecule agonists of H2AX - cell viability counter screen (AID 1224847; calls by dose curve; note: top concentration of the series differs between compounds; nearly all actives have a fitted effect of over 30% in size)
Method in brief: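 After overnight plating of 1000 CHO-K1 cells per well, a 15-concentration compound series was applied for 3 hr at 37C. Luminescence from CellTiter-Glo, read following 30 min at room temperature, reflected cell viability.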

[7] = qHTS RealTime-Glo MT Cell Viability Assay in HepG2 cells - 24 hour (AID 1224867); note: nearly all actives have a fitted effect of over 50% in size
Method in brief: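 Compound treatment began 5 h after plating HepG2 cells (600/well) with NanoLuc luciferase and prosubstrate. Plates stayed at 37 C for 40 h; luminescence was captured at six time points, 0 h through 40 h.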

[8] = qHTS RealTime-Glo MT Cell Viability Assay in HEK293 cells - 32 hour (AID 1224868); note: top concentration of the series differs between compounds; nearly all actives have a fitted effect of over 50% in size
Method in brief: (§1)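 Quantitative high-throughput screen of the Tox21 10K library in HEK293: cells and RealTime-Glo reagents plated together, compound added at 5 h, luminescence monitored through 40 h at 37 C.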

[9] = A CellTox Green Cytotoxicity Assay to monitor cytotoxicity in HEK293 cells - 0 hour (AID 1224869); note: nearly all actives have a fitted effect of over 50% in size
Method in brief: (§2)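 HEK293 cells premixed with CellTox Green dye were seeded at 600 cells/well and left 5 h at 37 C/5% CO2 before pin transfer of 23 nL compound in DMSO. Fluorescence from dye bound to dead-cell DNA was read during 40 h treatment.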

[10] = A CellTox Green Cytotoxicity Assay to monitor cytotoxicity in HEK293 cells - 40 hour (AID 1224871); note: nearly all actives have a fitted effect of over 45% in size
Method in brief: as §2

[11] = qHTS RealTime-Glo MT Cell Viability Assay in HEK293 cells - 16 hour (AID 1224872)
Method in brief: as §1

[12] = qHTS RealTime-Glo MT Cell Viability Assay in HepG2 cells - 8 hour (AID 1224873); note: nearly all actives have a fitted effect of over 55% in size
Method in brief: (§3)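 HepG2 cells (600/well) mixed with RealTime-Glo MT reagent, settled 5 h at 37 C/5% CO2 before compound addition. Nonlytic NanoLuc luminescence from viable-cell prosubstrate reduction read repeatedly during 40 h treatment at 37 C.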

[13] = qHTS RealTime-Glo MT Cell Viability Assay in HEK293 cells - 40 hour (AID 1224874); conditions: RealTime-Glo luminescence; max response: hits give low values; note: nearly all actives have a fitted effect of over 50% in size
Method in brief: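 HEK293 cells mixed with RealTime-Glo reagents (NanoLuc plus cell-permeant prosubstrate) at 600 cells/well, preincubated 5 h at 37 C/5% CO2, then given 23 nL compound in DMSO. Nonlytic luminescence from viable cells was read at 0, 8, 16, 24, 32 and 40 h.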

[14] = A CellTox Green Cytotoxicity Assay to monitor cytotoxicity in HEK293 cells - 24 hour (AID 1224875); note: series mostly up to about 77 µM; nearly all actives have a fitted effect of over 45% in size
Method in brief: as §2

[15] = qHTS RealTime-Glo MT Cell Viability Assay in HepG2 cells - 40 hour (AID 1224870); note: nearly all actives have a fitted effect of over 50% in size
Method in brief: as §3
% is set by controls: 0 for no effect and ±100 for the full control effect.

Chain of Thyrotropin receptor (Homo sapiens) (P16473 whole entry, looked up): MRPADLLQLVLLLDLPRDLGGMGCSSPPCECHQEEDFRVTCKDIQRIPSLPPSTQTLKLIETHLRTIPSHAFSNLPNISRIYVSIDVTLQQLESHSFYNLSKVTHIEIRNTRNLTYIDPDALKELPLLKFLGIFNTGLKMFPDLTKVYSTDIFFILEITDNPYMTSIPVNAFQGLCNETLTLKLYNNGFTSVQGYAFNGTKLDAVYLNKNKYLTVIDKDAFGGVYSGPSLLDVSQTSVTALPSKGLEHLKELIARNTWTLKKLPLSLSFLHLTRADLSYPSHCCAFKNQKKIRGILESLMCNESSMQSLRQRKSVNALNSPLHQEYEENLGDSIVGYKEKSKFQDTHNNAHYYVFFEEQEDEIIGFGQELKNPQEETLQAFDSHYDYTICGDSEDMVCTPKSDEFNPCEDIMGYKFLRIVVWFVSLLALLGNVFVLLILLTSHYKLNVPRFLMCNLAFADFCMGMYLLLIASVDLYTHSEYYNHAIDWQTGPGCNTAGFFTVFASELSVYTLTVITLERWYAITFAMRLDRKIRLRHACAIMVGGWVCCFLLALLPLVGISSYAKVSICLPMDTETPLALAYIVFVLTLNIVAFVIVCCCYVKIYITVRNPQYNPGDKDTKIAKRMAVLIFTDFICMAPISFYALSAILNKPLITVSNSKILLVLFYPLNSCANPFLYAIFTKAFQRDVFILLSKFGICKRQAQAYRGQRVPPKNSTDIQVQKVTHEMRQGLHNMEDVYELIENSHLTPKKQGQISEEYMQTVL

CCCCC/C=C/CC(=O)OC
inactive: outcome [1] | outcome [2] | outcome [3] | outcome [4] | outcome [5] | Potency [6] | outcome [7] | Potency [8] | Potency [9] | Potency [10] | Potency [11] | outcome [12] | max response [13] -0.743% | Potency [14]

CCCCCC(=O)OCC
inactive: outcome [1] | outcome [2] | outcome [3] | outcome [4] | outcome [5] | Potency [6] | outcome [7] | Potency [8] | Potency [9] | Potency [10] | Potency [11] | outcome [12] | max response [13] 5.39% | Potency [14]

CC(=O)OC(C(=O)c1ccccc1)c1ccccc1 (configuration not stated)
inactive: outcome [1] | outcome [2] | outcome [3] | outcome [4] | outcome [5] | Potency [6] | outcome [7] | outcome [15] | Potency [10] | outcome [12] | Potency [14]

Cc1ccc(S(=O)(=O)NC(=O)NC2CCCCCCC2)cc1
inactive: outcome [1] | outcome [2] | outcome [3] | outcome [4] | outcome [5] | Potency [6] | outcome [7] | Potency [8] | Potency [10] | Potency [11] | outcome [12] | max response [13] 0.902% | Potency [14]

C=C[Si](C)(C)O[Si](C)(C)C=C
inactive: outcome [1] | outcome [2] | outcome [3] | outcome [4] | Potency [6] | outcome [7] | Potency [8] | Potency [9] | outcome [15] | Potency [10] | Potency [11] | outcome [12] | max response [13] -1.44% | Potency [14]

CO[Si](CCCS)(OC)OC
inactive: outcome [1] | outcome [2] | outcome [4] | outcome [5] | Potency [6] | outcome [7] | Potency [8] | Potency [9] | outcome [15] | Potency [10] | Potency [11] | outcome [12] | max response [13] 0.328%

O=C1NC2NC(=O)NC2N1 (configuration not stated)
inactive: outcome [1] | outcome [2] | outcome [3] | outcome [4] | outcome [5] | Potency [6] | outcome [7] | Potency [8] | Potency [9] | Potency [10] | Potency [11] | outcome [12] | max response [13] 1.34% | Potency [14]

Nc1ccc(S(=O)(=O)NC(=O)c2ccccc2)cc1
inactive: outcome [1] | outcome [2] | outcome [3] | Potency [6] | outcome [7] | Potency [8] | outcome [15] | Potency [10] | Potency [11] | outcome [12] | max response [13] 2.96%

COc1ccc(OC)c(NC(=O)CC(C)=O)c1
inactive: outcome [1] | outcome [2] | outcome [3] | outcome [4] | outcome [5] | Potency [6] | outcome [7] | Potency [8] | Potency [9] | Potency [10] | Potency [11] | max response [13] 2.24% | Potency [14]

CC(C)CCCCCCOC(=O)C1CCCCC1C(=O)OCCCCCCC(C)C (configuration not stated)
inactive: outcome [1] | outcome [2] | outcome [3] | outcome [4] | outcome [5] | Potency [6] | outcome [7] | Potency [8] | Potency [9] | outcome [15] | Potency [10] | Potency [11] | max response [13] 14.8% | Potency [14]

C=C(C)[C@@H]1CC[C@@H](C)C[C@@H]1O
inactive: outcome [1] | outcome [2] | outcome [3] | outcome [4] | Potency [6] | outcome [7] | Potency [8] | Potency [9] | outcome [15] | Potency [10] | Potency [11] | outcome [12] | max response [13] 0.357% | Potency [14]

Cc1nc([N+](=O)[O-])cn1-c1ccc([N+](=O)[O-])cc1
inactive: outcome [1] | outcome [2] | outcome [3] | outcome [4] | outcome [5] | Potency [6] | outcome [7] | Potency [8] | Potency [9] | Potency [10] | Potency [11] | outcome [12] | max response [13] 4.25% | Potency [14]

CCOC(=O)C(C)(C)C
inactive: outcome [1] | outcome [2] | outcome [3] | outcome [4] | outcome [5] | Potency [6] | outcome [7] | Potency [8] | Potency [9] | Potency [10] | Potency [11] | outcome [12] | max response [13] -0.816% | Potency [14]

C=CCOc1cc(Cl)ccc1C(=O)NCCN(CC)CC
inactive: outcome [1] | outcome [2] | outcome [3] | outcome [4] | outcome [5] | Potency [6] | outcome [7] | Potency [8] | Potency [9] | outcome [15] | Potency [11] | outcome [12] | max response [13] -13.3%

C=CC(C)(O)CC/C=C(\C)CC (configuration not stated)
inactive: outcome [1] | outcome [2] | outcome [3] | outcome [4] | outcome [5] | Potency [6] | outcome [7] | Potency [8] | Potency [9] | outcome [15] | Potency [10] | Potency [11] | max response [13] 5.46% | Potency [14]

CCC(O)C(C)(C)C (configuration not stated)
inactive: outcome [1] | outcome [2] | outcome [3] | outcome [4] | outcome [5] | Potency [6] | outcome [7] | Potency [8] | Potency [9] | outcome [15] | Potency [11] | outcome [12] | max response [13] 2.07%

CCOC(=O)C(=O)c1csc(NC=O)n1
inactive: outcome [1] | outcome [2] | outcome [3] | outcome [4] | Potency [6] | outcome [7] | Potency [8] | Potency [9] | outcome [15] | Potency [10] | Potency [11] | outcome [12] | max response [13] 0.45% | Potency [14]
